# Screens deposited in PubChem BioAssay by several laboratories.
# Rv3671c inh: inhibits the M. tuberculosis serine protease Rv3671c | P9WHR9 | inhibition, % at 5.96 µM | 320,000 compounds, 0.048% hits | AID 2606; in the data active means inhibition above about 38%;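 further: extracellular domain of Rv3671c used as enzyme; 0% = enzyme with DMSO and 100% = no enzyme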
# Mtb FBA inh: inhibitors of M. tuberculosis fructose-bisphosphate aldolase. 360,000 compounds, 2.3% hits. P9WQA3. inhibition, % at 1 µM. purified M. tuberculosis FBA, fluorescence read-out. AID 588726;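 further: 0% = vehicle and 100% = reference inhibitor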
# Target sequence (P9WQA3 whole entry, looked up): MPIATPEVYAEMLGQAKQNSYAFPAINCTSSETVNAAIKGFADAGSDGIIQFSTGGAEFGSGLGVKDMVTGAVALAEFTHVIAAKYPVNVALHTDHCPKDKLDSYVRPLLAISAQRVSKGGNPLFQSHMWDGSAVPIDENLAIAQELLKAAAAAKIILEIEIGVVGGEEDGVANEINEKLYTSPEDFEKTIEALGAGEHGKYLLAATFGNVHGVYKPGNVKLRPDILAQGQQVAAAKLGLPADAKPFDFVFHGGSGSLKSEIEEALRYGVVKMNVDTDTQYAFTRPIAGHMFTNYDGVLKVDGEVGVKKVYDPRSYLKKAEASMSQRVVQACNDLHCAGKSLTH
# Mtb bLac sens: beta-lactam sensitization of Mtb H37Rv | inhibition, % at 25 µM | AID 434955 | M. tuberculosis H37Rv growth with meropenem, percent inhibition | 330,000 compounds, 0.27% hits; call rule not given here;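 further: growth measured after seven days incubation then overnight dye step; 0% = bacteria only wells and 100% = bacteria with antibiotic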
# GDH-TPI counter-1: inhibits GDH-TPI coupling enzymes, artifact for Mtb FBA screen; GDH-TPI coupled enzyme counterscreen, NADH absorbance; 360,000 compounds, 1.2% hits; inhibition, % at 4.8 µM; in the data active means inhibition above about 30%;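 further: 0% = DMSO wells and 100% = wells lacking the enzyme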
# Mtb UGM inh: Mtb UDP-galactopyranose mutase inhibition. P9WIQ1. purified UGM, fluorescence polarization probe displacement. inhibition, % at 10 µM. 320,000 compounds, 0.06% hits. AID 504406; in the data active means inhibition above about 10%, passing the limit was not always enough
# Mtb FBA confirm: Mtb FBA inhibition, confirmed | inhibition, % at 1 µM | shares compounds with Mtb FBA inh | purified M. tuberculosis FBA, fluorescence read-out | 5,600 compounds, 78% hits | AID 651616;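 further: 0% = vehicle wells and 100% = reference inhibitor wells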
# GDH-TPI counter-2: inhibits GDH-TPI coupling enzymes, flagging Mtb FBA hits; GDH-TPI coupled enzyme counterscreen, fluorescence; shares compounds with Mtb FBA inh; inhibition, % at 1 µM; AID 652141; 5,600 compounds, 81% hits; in the data active means inhibition above about 10%
# Starred values were filed as active, the others as inactive; ? = inconclusive; nt = not tested or not shown; + = active, no number. Compounds with a hit are over-represented: about 3.5% of the library has one in this group of screens. Unless noted, no stated cut-off is given here; in the data, active means inhibition above about 27%; inactive means the rest.
SMILES,Rv3671c inh,Mtb FBA inh,Mtb bLac sens,GDH-TPI counter-1,Mtb UGM inh,Mtb FBA confirm,GDH-TPI counter-2
COc1cc(OC)cc(C(=O)N2CCCC(c3nc(-c4ccc(C)o4)no3)C2)c1 (stereo not given),-5,31*,-6,1,-1,2,-6
CCN1c2ccccc2-c2nc3ccccc3n2C1c1ccccn1 (stereo not given),0,51*,45,6,-2,+,+
COC(=O)C12CCc3cc(OC)ccc3C1=CC(=O)C2 (stereo not given),nt,95*,nt,34*,nt,95*,94*
O=C(C1COc2ccccc2O1)N1CCN(c2ccc([N+](=O)[O-])cc2)CC1 (stereo not given),0,-5,0,4,1,nt,nt
Fc1cnc(N2CCOCC2)nc1N1CCc2ccccc21,1,-2,50,29,-1,nt,nt
Cc1c(C)n2c(SCC(=O)NC3CCCCC3)nnc2[nH]c1=O,-5,32*,1,4,2,-3,-4
CCOc1ccc(-c2ccc3nnc(SCC(=O)NCC4CCCO4)n3n2)cc1 (stereo not given),1,5,-2,17,-1,nt,nt
CCOC(=O)NN1C(=O)c2ccccc2NC1(C)C,5,104*,0,3,-3,136*,112*
COC(=O)Cc1ccc(OCc2ccc(Cl)nc2)cc1,-5,53*,-5,-5,-1,148*,102*
O=C(Nc1cc(C(F)(F)F)cc(C(F)(F)F)c1)Nc1cnn(-c2ccc([N+](=O)[O-])cc2)c1C(F)(F)F,0,2,100,-13,2,nt,nt
COC(=O)Cc1c(C)c2ccc(OCC(=O)N3CCC(C)CC3)c(C)c2oc1=O,1,84*,-18,19,-4,54*,50*
COc1ccc(-c2nc(-c3cccc(C)c3)no2)cc1OC,-9,0,nt,11,0,nt,nt
Cc1cccc(Cc2c(C)nc3c(C(=O)NCc4ccco4)cnn3c2C)c1,-13,31*,nt,5,-2,194*,148*
Cc1cc(C)c(C)c(S(=O)(=O)NCCN2CCOCC2)c1C,2,1,-2,15,0,nt,nt
CC(C)CCNC(=O)c1cc(-c2ccco2)nc2ccccc12,4,111*,68,20,-1,+,+
CC1=CC2=NC(=O)CC(C)(C(=O)N(CC(=O)NC3CCCC3)Cc3ccc(Cl)cc3)N2C=C1 (stereo not given),3,58*,-6,-4,-1,115*,122*
C/C(=N\NC(=O)CCC(=O)NCc1ccccc1)c1ccco1,nt,3,3,1,1,nt,nt
COc1cc(-c2cc(-c3ccc(O)cc3)nc(N)c2C#N)ccc1O,-25,5,32,18,2,nt,nt
CS(=O)(=O)c1nc(-c2cccs2)cc(C(F)(F)F)n1,-6,nt,100,nt,4,nt,nt
Cn1c(=O)c2cc(NC(=O)CCc3ccc(O)cc3)ccc2n1Cc1cccc(C(F)(F)F)c1,nt,101*,nt,7,nt,7,-7
O=C(NCCc1nc2ccc(Cl)cc2[nH]1)C1CCC(=O)N(Cc2cccc(F)c2)C1 (stereo not given),-4,0,-7,4,-1,nt,nt
CCN(CC)CCN1C(=O)c2ccccc2NC1c1ccccc1F (stereo not given),-1,68*,-3,7,1,169*,88*
O=C1CN(CC(=O)Nc2cccc(Cl)c2Cl)c2ccccc2N1,1,6,-3,9,-1,nt,nt
COc1cc(C2NC(=O)NC(c3ccccc3)=C2C(C)=O)c(Cl)cc1OCC(=O)O (stereo not given),0,-3,0,7,-4,nt,nt
Cc1cc(Cl)ccc1OCCCC(=O)N1CCN(S(=O)(=O)c2ccccc2)CC1,7,0,-9,-6,0,nt,nt
CCN(CC)CCN1C(=O)c2ccccc2NC1c1ccc(C)cc1 (stereo not given),1,79*,?,10,1,63*,38*
CCC(=O)Nc1c(S(=O)(=O)c2ccccc2)c2nc3ccccc3nc2n1C(C)c1ccccc1 (stereo not given),-22,73*,2,27,1,73*,68*
CCOC(=O)c1cc2c(=O)n3ccccc3nc2n(C)c1=NC(=O)c1c(-c2c(F)cccc2Cl)noc1C,4,33*,-10,-5,0,162*,132*
CC(=O)c1cnn(-c2c(Cl)cc(Cl)cc2Cl)c1C,4,4,-1,0,-1,nt,nt
